The campaign covered roughly 150,000 compounds. About 6,500 (4.3%) were called active. Another 12% or so got no clear call; they are omitted. Calls come from the whole dose curve; as a rule, active = well fitted inhibition curve with a large enough effect (not every such curve was filed as active); inconclusive = small, poorly fitted or top-dose-only effect, or another doubt; inactive = no such curve, though single readings can be large or run the other way. Many of the other results were omitted from the sample, so actives are more common in it than they were.
% is set by controls: 0 for no effect and ±100 for the full control effect; potency is the fitted concentration of half-maximal effect.

Chain of 15-hydroxyprostaglandin dehydrogenase [NAD(+)] (Homo sapiens) (P15428 whole entry, looked up): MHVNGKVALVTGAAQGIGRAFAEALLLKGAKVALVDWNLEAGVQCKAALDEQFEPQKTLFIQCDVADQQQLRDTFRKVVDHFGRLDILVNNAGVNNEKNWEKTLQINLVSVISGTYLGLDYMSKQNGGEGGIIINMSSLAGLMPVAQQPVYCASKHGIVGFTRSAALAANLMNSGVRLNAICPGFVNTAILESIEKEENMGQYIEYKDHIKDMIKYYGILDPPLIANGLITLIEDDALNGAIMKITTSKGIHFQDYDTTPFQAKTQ

This test has as its target 15-hydroxyprostaglandin dehydrogenase [NAD(+)] (Homo sapiens) (UniProt P15428). The experiment in a line: qHTS Assay for Inhibitors of HPGD (15-Hydroxyprostaglandin Dehydrogenase). As to conditions: purified HPGD, NADH fluorescence kinetic, PGE2 substrate; activity change, negative = inhibition: stronger effect = lower value. The gist of the method: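 20 nM HPGD preincubated 15 min at room temperature with compound in 50 mM Tris-HCl pH 8, 0.01% Tween 20. Started with 1 mM NAD+ and 30 uM prostaglandin E2; NADH fluorescence (360/450 nm) read 5 times over 30-s intervals, last minus first.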
Consider `COc1cc(Cl)c(C)cc1NC(=O)[C@@H]1CCCN1C(=O)c1cccs1`, for which the activity change, negative = inhibition is -4.97% (inactive).

For `Cc1noc(/C=C/N(C)C)c1S(=O)(=O)N1CCCC(C(=O)NCc2ccco2)C1` (stereo unspecified), the activity change, negative = inhibition is -17.1% (inactive). Turning to `Cc1cc(NC(=O)Nc2ccccc2)n(-c2ccccc2)n1`, the activity change, negative = inhibition is -0.703% (inactive).

Turning to `CC1CCCN(c2ccc(C(=O)NCCc3ccccc3)cn2)C1` (stereo unspecified), the Potency is 17.8 µM (active).

For the compound `c1ccc(Nc2n[nH]nc2-c2ccccc2)cc1`, the Potency is 14.1 µM (active). As for `N#Cc1ccsc1NC(=O)CN1CCN(S(=O)(=O)c2cc(Cl)ccc2Cl)CC1`, the activity change, negative = inhibition was -24.3% (inactive). As for `COc1cccc(CNCCc2c[nH]c3ccccc23)c1OCc1ccccc1F`, the activity change, negative = inhibition was -4.46% (inactive).

Take `COc1ccc(CC(=O)N/N=C(\C)c2ccccn2)cc1`: the activity change, negative = inhibition was -4.24% (inactive). Still for that read-out and setting: under `CCN(CC)S(=O)(=O)c1cc([N+](=O)[O-])ccc1N=Nc1c(O)n(C)c2ccccc12` stands -5.63% (inactive); under `Cc1cccc(-n2c(N)cc(=O)nc2SC(C)C(=O)NC2CCCCC2)c1` (stereo unspecified), -19.7% (inactive). Take `c1ccc2[nH]c(-c3nc4ccccc4[nH]3)nc2c1`: the activity change, negative = inhibition is -25.9% (inactive). For the compound `CCCC(=O)n1nc(-c2ccccc2)nc1N`, the activity change, negative = inhibition was -7.53% (inactive).

With `COc1ccccc1-c1nnc(NC(=O)c2cccc(N3C(=O)CCC3=O)c2)o1`, the activity change, negative = inhibition is -9.42% (inactive). As for `O=C(CCl)NNc1cccc(Cl)n1`, the Potency was 28.2 µM (active). Take `CC(=O)c1cc(-c2ccccc2)n(CCC(=O)NC2CCCCCC2)c1C`: the activity change, negative = inhibition is -4.2% (inactive). The same measure, in the same setting: the same measure for `CSc1nc(-c2ccco2)nn1C(=O)CCc1ccccc1`: -14% (inactive); for `O=C(NCCCO)/C(=C\C=C\c1ccccc1)NC(=O)c1ccccc1Cl`: -15.4% (inactive). `CCNC(=S)N(CCc1c(C)[nH]c2ccc(C)cc12)Cc1ccco1`: the activity change, negative = inhibition was -13.1% (inactive). Consider `Cc1ccc(-c2csc3nnc(SCC(=O)NCc4ccco4)n23)cc1`, for which the activity change, negative = inhibition is -10.8% (inactive). Still for that read-out and setting: the same measure for `CC(C)(C)CC(C)(C)NCC(O)COCCOc1ccc(Br)cc1` (stereo unspecified): -5.61% (inactive).

For `CC1(C)CC(CCC(=O)Nc2ccccc2Cl)C(=O)O1` (stereo unspecified), the activity change, negative = inhibition is -12.3% (inactive).

On to `Cc1cccc(N2Cc3ccccc3C2=NC(=O)c2ccc(Cl)nc2)c1`, for which the activity change, negative = inhibition is -15.5% (inactive). Regarding `CCCCCn1c(SCCC(C)C)nc2c1c(=O)[nH]c(=O)n2C`, the Potency is 20 µM (active). With `Cc1cccc(C)c1NC(=O)CSc1nnc(-c2ccccc2)n1Cc1ccc2c(c1)OCO2`, the activity change, negative = inhibition was -8.72% (inactive). In the case of `CC(=O)Nc1ccc(/C(C)=N/NC(=O)CN(c2ccccc2Br)S(C)(=O)=O)cc1`, the activity change, negative = inhibition was -3.71% (inactive). As for `Brc1ccc(/C=N/N2CCN(C3c4ccccc4-c4ccccc43)CC2)s1`, the activity change, negative = inhibition is -4.34% (inactive).

Turning to `COc1ccc(C2CC(c3ccccc3)=NN2C(=O)CSc2nccc(=O)[nH]2)cc1` (stereo unspecified), the activity change, negative = inhibition was -5.74% (inactive). The same measure, in the same setting: under `C[C@H]1Cc2c(-c3ccccc3)nc3c(c2CO1)CN(S(=O)(=O)c1ccc(Cl)c2nonc12)CC3` stands -7.2% (inactive).

With `COc1cc(OC)nc(NC(=O)CCl)n1`, the activity change, negative = inhibition was -16.6% (inactive). For `COC(=O)c1cc2nc(-c3ccccc3)cc(C(F)(F)F)n2n1`, the activity change, negative = inhibition was -14.5% (inactive). In the case of `C/C(CCC(=O)OC[C@H]1O[C@H](C#Cc2ccccc2)C=C[C@@H]1Oc1ccc(C)cc1)=N\OC[C@@H](O)[C@H]1O[C@@H]2OC(C)(C)O[C@@H]2[C@H]1O`, the activity change, negative = inhibition was -19.5% (inactive). Consider `O=C(O)C[C@@H]1NC(=O)[C@H](Cc2ccccc2)NC1=O`, for which the activity change, negative = inhibition is -8.82% (inactive). Still for that read-out and setting: under `COc1cc(OC)cc(-c2nc3ccccc3c(=O)n2NC(=O)c2cccnc2Cl)c1` stands -8.81% (inactive); under `O=C(Nc1ccccc1)Nc1ccccc1C(=O)NCc1ccco1`, -6.05% (inactive). Turning to `Cc1cc2cc(CNC(=O)c3cccs3)ccc2[nH]1`, the Potency is 7.08 µM (active). In the case of `COc1ccc(S(=O)(=O)Nc2ccc(O)c(Sc3nc4ccccc4s3)c2)cc1`, the Potency was 25.1 µM (active). Regarding `O=C(c1ccc(S(=O)(=O)c2ccccc2)cc1)N1CCCCCC1`, the Potency is 17.8 µM (active). With `COc1ccc(C(=O)c2c(C)oc3cc([N+](=O)[O-])c(O)c([N+](=O)[O-])c23)cc1`, the Potency was 14.1 µM (active). On to `Cc1ccnc(-n2sc3ccccc3c2=O)n1`, for which the Potency was 0.794 µM (active).

Consider `COc1ccc(C/C(C)=N/NC(=O)c2ccncc2)cc1`, for which the activity change, negative = inhibition is -13.4% (inactive). Same read-out and setting: the same measure for `COc1ccc(C(=O)O/N=C(\N)Cc2ccc(Cl)cc2Cl)cc1OC`: -15.7% (inactive); for `O=C(Cn1cnc2c(cnn2-c2ccccc2)c1=O)NCc1ccccc1`: -9.12% (inactive). Turning to `Cc1ccc(S(=O)(=O)N(CC(=O)Nc2cccc([N+](=O)[O-])c2)Cc2ccc(Cl)cc2)cc1`, the activity change, negative = inhibition is -3.74% (inactive). Regarding `O=C(Cc1ccccc1)NCc1ccc(F)cc1`, the activity change, negative = inhibition is -22.4% (inactive). As to `O=C(CSc1nc2ccc([N+](=O)[O-])cc2[nH]1)c1ccc(Cl)cc1`, the activity change, negative = inhibition was -4.65% (inactive).

In the case of `COc1ccnc(Oc2ccccc2)n1`, the activity change, negative = inhibition was -1.44% (inactive).

In the case of `CCOC(=O)CSC1=C(C#N)C(c2sccc2C)CC(=O)N1` (stereo unspecified), the activity change, negative = inhibition was -3.48% (inactive).

On to `Nc1ccc(Nc2ccccc2)cc1`, for which the activity change, negative = inhibition is -5.62% (inactive).

Consider `COc1ccc(OCc2cn3c(C)cc(C)nc3n2)cc1`, for which the activity change, negative = inhibition was -7.95% (inactive). In the case of `Cc1ccc(C(=O)c2c(NC(=O)c3ccccc3)sc(C)c2C)cc1`, the Potency was 14.1 µM (active). Take `Cc1ccc(C(=O)/C=C/Nc2ccc(S(=O)(=O)Nc3onc(C)c3C)cc2)cc1`: the activity change, negative = inhibition was -26.4% (inactive).

Turning to `Cc1cc(Cl)ccc1NC(=S)N1CCC(C(N)=O)(N2CCCCC2)CC1`, the activity change, negative = inhibition was -9.28% (inactive). Regarding `O=C(NNc1ccccn1)c1ccc(Cl)nc1`, the activity change, negative = inhibition was -23% (inactive). With `C/C(Cc1ccccc1)=N\NC(=O)CNC(=O)c1cccc(Br)c1`, the activity change, negative = inhibition is -6.55% (inactive). On the same count and under the same terms, under `O=C(NC1CCCC1)C(NS(=O)(=O)c1ccc(Br)s1)c1ccccc1` (stereo unspecified) stands -1.61% (inactive). In the case of `O=C(NNC(=S)NCc1ccccc1)c1ccc(OC(F)F)cc1`, the activity change, negative = inhibition is -6.63% (inactive). With `CCN1C(=O)/C(=C\N2CCN(c3ccccc3)CC2)SC1=S`, the activity change, negative = inhibition is -18.6% (inactive).

On to `FC(F)(F)c1cc(-c2ccco2)nc(N2CCOCC2)n1`, for which the activity change, negative = inhibition is -8.04% (inactive). Turning to `CCOC(=O)C1=C(C)NC(=S)NC1c1cccs1` (stereo unspecified), the activity change, negative = inhibition was -5.68% (inactive). Consider `Cc1ccc(O)c(-c2cc(C(=O)Nc3c(C)n(C)n(-c4ccccc4)c3=O)[nH]n2)c1`, for which the Potency is 20 µM (active). Take `COC(=O)C/C=C/[C@@H](C)[C@H](NC(=O)OCC(Cl)(Cl)Cl)c1ccccc1`: the activity change, negative = inhibition was -2.46% (inactive).

For the origin of these results see PubChem BioAssay AID894 (National Center for Advancing Translational Sciences (NCATS), 2007).
